40 compounds from PubChem BioAssay (EPA / NIEHS) can be followed below.

Records with an inconclusive call do not appear. Calls of active or inactive are those of the source. The calls were made as follows: active = hit-call score of the fitted dose curve at least 0.9, where 1 is the maximum; inconclusive = response in the unintended direction; inactive = score below 0.9.

The assay deals with Nuclear receptor subfamily 1 group I member 3 (Homo sapiens) (UniProt Q14994). Kind of assay: ATG_CAR_TRANS: Attagene TRANS-FACTORIAL HepG2 Assay for human Constitutive Androstane Receptor (CAR) (AID 2282969).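 Also: activators raise reporter mRNA above DMSO so AC50 marks induction.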 The settings on record: HepG2 Attagene TRANS-FACTORIAL CAR reporter. As to the method: ATG_TRANS is a cell-based, multiplexed-readout assay that uses HepG2, a human liver cell line, with measurements taken at 24 hours after chemical dosing in a 24-well plate.ATG_CAR_TRANS is one of 30 assay component(s) measured or calculated from the ATG_TRANS assay. It is designed to make measurements of mRNA induction, a form of inducible reporter, as detected with fluorescence intensity signals by Reverse transcription polymerase chain reaction (RT-PCR) and Capillary electrophoresis technology.Data from the assay component ATG_CAR_TRANS was analyzed into 1 assay endpoint. This assay endpoint, ATG_CAR_TRANS, was analyzed in the positive analysis fitting direction relative to DMSO as the negative control and baseline of activity. Using a type of inducible reporter, measures of mRNA for gain-of-signal activity can be used to understand the reporter gene at the transcription factor-level as they relate to the gene NR1I3. Furthermore, this assay endpoint can be referred to as a primary readout, because this assay has produced multiple assay endpoints where this one serves a reporter gene function. To generalize the intended target to other relatable targets, this assay endpoint is annotated to the nuclear receptor intended target family, where the subfamily is non-steroidal.
Sequence of Nuclear receptor subfamily 1 group I member 3 (Homo sapiens) (Q14994 whole entry, looked up): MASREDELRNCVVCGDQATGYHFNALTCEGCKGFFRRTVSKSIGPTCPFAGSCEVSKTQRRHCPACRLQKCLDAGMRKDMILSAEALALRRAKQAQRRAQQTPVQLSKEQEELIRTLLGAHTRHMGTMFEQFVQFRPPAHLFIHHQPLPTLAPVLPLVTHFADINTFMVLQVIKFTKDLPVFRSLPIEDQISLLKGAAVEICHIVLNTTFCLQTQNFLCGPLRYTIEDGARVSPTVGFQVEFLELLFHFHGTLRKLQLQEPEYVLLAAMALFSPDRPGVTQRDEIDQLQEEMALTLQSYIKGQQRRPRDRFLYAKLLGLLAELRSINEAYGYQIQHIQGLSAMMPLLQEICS
Human liver HepG2 cells are transiently transfected with multiple reporter transcription units (MRTUs) in 6-well plates using FuGene 6 reagent (Roche; 3 ml FuGene/1 mg DNA). The MRTU constructs are regulated by a cis-regulating element (promoter). […] A major difference between the CIS and TRANS system is that in CIS activities of endogenous TFs are measured, whereas the TRANS assay evaluates changes in activities of exogenous, chimeric NR-Gal4 proteins. […] At the end of 24 hour incubation, total RNA was isolated using TriZol reagent (Invitrogen). The isolated RNA is then reverse-transcribed using oligo(dT) primer and Mo-MLV reverse transcriptase (Invitrogen) with DNAse I (Ambion) treatment for 30 min. The one-tenth of the produced cDNA was amplified by PCR using Taq DNA polymerase (Invitrogen) and two reporter sequence-specific primers. The PCR products were fluorescently labeled by primer extension with 6-arboxyfluorescein (6-FAM) 5'-labeled reporter sequence-specific primer (2 min at 95 C, 20 s at 68 C and 10 min at 72 C) and these products were digested with 5U of HpaI (New England Biolabs) for 2h at 37 C. The fragments were purified using Qiaquick PCR columns (Qiagen), analyzed on an ABI 3130xL genetic analyzer (Applied Biosystems) with peak positions identified by using a set of X-rhodamine (ROX)-labeled MapMarker1000 molecular weight standards (BioVentures). The raw capillary electrophoresis data was processed using Attagraph software (Attagene).
For `CCCCCCCC(=O)OCC(O)CO` (stereo not given), the call was inactive. As to `CC(C)=CCCC(C)CCOC=O` (stereo not given), the call was inactive. For `O=C1c2ccccc2C(=O)c2c(O)ccc(O)c21`, the result was inactive.

Take `COc1ccc(COC(C)=O)cc1`: the outcome was inactive. Take `C=CCN(CC=C)CC=C`: the call was inactive. The same measure for `CC1(C)C2=CCCC(C)(C)[C@]23CC[C@H]1C3`: “inactive”; for `O=C1OC(=O)c2c(Cl)c(Cl)c(Cl)c(Cl)c21`: “inactive”; for `COCCOC(=O)c1ccccc1C(=O)OCCOC`: “inactive”. Take `CC(=O)c1c(C)c([N+](=O)[O-])c(C(C)(C)C)c([N+](=O)[O-])c1C`: the compound was called inactive.

In the case of `c1ccc(Oc2ccccc2)cc1`, the call was inactive. As for `C[C@H]1C[C@@H](O)CC(C)(C)C1`, the entry is “inactive”; as for `O=C(O)CNc1ccccc1`, “inactive”; as for `CC(=O)O[C@@H]1CC2CCC1(C)C2(C)C` (stereo not given in full), “inactive”.

Take `ClC(c1ccccc1)(c1ccccc1)c1ccccc1`: the call was inactive.

As for `O=C(O)COCC(=O)O`, the compound was classed as inactive. The same measure for `O=C(Nc1ccc2c(c1)Cc1ccccc1-2)C(F)(F)F`: “inactive”.

Turning to `CCCCCCCCCCCCCCN(CCO)CCO`, the compound was classed as inactive. As for `CCCCN(CCCC)C(=O)N(CCCC)CCCC`, the entry is “inactive”. Consider `O=c1c(O)c(-c2ccc(O)cc2)oc2cc(O)cc(O)c12`, for which the compound was classed as inactive. Regarding `C1=CC2C3C=CC(C3)C2C1` (stereo not given), the outcome was inactive. The same measure for `O=[N+]([O-])c1ccc(O)cc1C(F)(F)F`: “inactive”; for `ON=C1CCCCC1`: “inactive”. As for `FC(F)(F)COCC(F)(F)F`, the entry is “inactive”. As for `COc1ccc(OC)c(N=Nc2c(O)ccc3ccccc23)c1`, the entry is “inactive”; as for `CC(O)C1CCCCC1` (stereo not given), “inactive”. For the compound `CCCOC(=O)c1c(Cl)c(Cl)c(Cl)c(Cl)c1C(=O)OCCC`, the outcome was inactive. The same measure for `CCN(CCN)c1cccc(C)c1`: “inactive”; for `C=CCOC(=O)CCCCCC`: “inactive”. On to `Cc1cc(C)nc(NS(=O)(=O)c2ccc(N)cc2)n1`, for which the outcome was inactive. The same measure for `CCCCCCCC(=O)OCCCCCC`: “inactive”; for `CCCCOCC`: “inactive”; for `N#Cc1ccc(CC(=O)c2cccc(C(F)(F)F)c2)cc1`: “inactive”. As for `C[Si]1(C)O[Si](C)(C)O[Si](C)(C)O1`, the entry is “inactive”; as for `Cc1ccc(S(=O)(=O)Oc2ccc(N=Nc3ccc(-c4ccc(N=Nc5c(O)ccc6cc(S(=O)(=O)O)cc(S(=O)(=O)O)c56)c(C)c4)cc3C)cc2)cc1`, “inactive”.

For `Cc1cc(CCC(=O)OCCOCCOCCOC(=O)CCc2cc(C)c(O)c(C(C)(C)C)c2)cc(C(C)(C)C)c1O`, the result was inactive. In the case of `CC(C)C(OC(=O)c1ccccc1)C(C)(C)COC(=O)c1ccccc1` (stereo not given), the result was inactive. As for `CCCCCCC(=O)c1ccccc1`, the call was inactive.

As to `COc1ccc(N)c([N+](=O)[O-])c1`, the compound was called inactive. As for `CC(C)(CO)[C@@H](O)C(=O)NCCC(=O)O`, the result was inactive. As for `N#Cc1cscn1`, the entry is “inactive”.
